The panel holds about 83,000 compounds, 20% with a hit somewhere; the sample as a whole holds those more often.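 Treatment: one concentration, 48 hours, 96-well format. Scoring: percent growth, with anything below 10 considered active.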 Active and inactive are the calls of the source.

This assay concerns KM12 colon. As to the kind of experiment: NCI-60 one-dose screen, 48 h (100 = growth as untreated, 0 = no growth, -100 = all killed). The settings on record: 10 µM unless noted.
`CCNc1nc(N2CC(=O)Nc3cc(OC)ccc32)c2ccccc2n1`: the growth is 4.88% (active).
As for `COc1ccc(/C=C/c2nc(N3CCOCC3)c3nc(Cl)c(Cl)cc3n2)cc1OC`, the figure is 93.9% (inactive); as for `O=S=Nc1ccc([N+](=O)[O-])cc1`, 81.6% (inactive).

(Values after PubChem BioAssay (NCI).)
